Molecules are shown by their SMILES. Several values for one entry are separate records, joined by “and”; a condition that tells them apart may be missing. Equal entries are not always repeated.

The assay deals with Glucose transporter (Leishmania mexicana) (UniProt O61059). The assay can be described thus: ST_JUDE_LEISH: Cytotoxicity at 2uM final concentration against transgenic Leishmania Mexicana promastigotes LmGT2 that are glucose transport deficient and complemented with the L. Mexicana glucose transporter 2. Activity is measured by DNA content using SYBR green in vitro. The class given is functional.
As to `CC(C)CCNC(=O)C1Cc2c([nH]c3cc(Br)ccc23)C2(CCN(Cc3ccccc3)CC2)N1` (stereo unspecified), the inhibition came out at 14.8%.

For `O=C(NCCN1CCC(c2ccncc2)CC1)c1cccc(Nc2nccc(Nc3ccc(Oc4ccccc4)cc3)n2)c1`, the inhibition is -0.06%.

As to `COC(=O)c1c(NC(=O)c2cccc(C(F)(F)F)c2)sc2c1CCN(Cc1ccccc1)C2`, the inhibition was -1.31%. In the case of `CCCCNC(=O)c1cc(CNC2CCCCC2)ccc1-c1cccc(CNCc2ccc(-c3ccccc3)cc2)c1`, the inhibition stood at 2.67%.

Turning to `COC(=O)c1ccc2[nH]cc(C3CCN(CCC4CCN(C(=O)/C=C/c5ccc(Cl)c(Cl)c5)CC4)CC3)c2c1`, the inhibition was determined as 5.91%.

`CCOCCCn1c(=N)c(C(=O)NCc2ccc(OC)cc2)cc2c(=O)n3cccc(C)c3nc21`: the inhibition amounted to 3.8%.

Turning to `O=C(/C=C/c1c[nH]c2ccccc12)NCCCCCN1CCC(c2c[nH]c3ccccc23)CC1`, the inhibition turned out to be 1%. With `Oc1cccc(-c2nc3cc(C4=NC5CCCCC5N4)ccc3[nH]2)c1` (stereo unspecified), the inhibition is 2.39% and 0.63%. Regarding `CON=Cc1sc(CNCCCN=c2cc(O)c3ccccc3[nH]2)c(C)c1Br`, the inhibition was 3.41%. In the case of `NC1CCN(c2nc(NCCCc3ccc(O)cc3)nc(NCc3cccc4ccccc34)n2)CC1`, the inhibition came out at 2.63%. `COC(=O)c1cccc(N2CCN(CCCNC(=O)/C(=C/C=C/c3cc4cc(Cl)c(Cl)cc4[nH]3)OC)CC2)c1`: the inhibition is -1.57%. `O=C(/C=C/c1ccc(Cl)c(Cl)c1)NCCCCCN1CCC(NC(=O)Nc2ccc(OC(F)F)cc2)CC1`: the inhibition was 5.2%. Next, `COc1ccc(-c2nc(NC(=O)Cc3ccc(OC)c(OC)c3)sc2C)cc1`: 1.83%; `COc1ccc(NC(=O)[C@H](CC(C)C)Nc2cc(C)nc(Nc3ccccc3)n2)cc1`: 14.9%. Turning to `Cc1cc(N[C@@H](Cc2ccccc2)C(=O)NCc2cccc(F)c2)nc(NCC2CCCCC2)n1`, the inhibition was -1.9%.

For `CN1CCCCC1CCc1cc(C(=O)Nc2ccc(-c3ccc(O)cc3)cc2)ccc1O` (stereo unspecified), the inhibition is -0.5%. As for `Cc1cc(C)c(C)c(OCCCON2C(=N)N=C(N)NC2(C)C)c1C`, the inhibition is 2.17%.

As to `N=C1c2ccccc2CN1CC(=O)c1ccc(Cl)c(Cl)c1`, the inhibition amounted to 2.53%.

As for `O=C(/C=C/c1ccc(Cl)c(Cl)c1)NC1CCC(CN2CCC(c3nc4ccccc4n3CCCO)CC2)CC1` (stereo unspecified), the inhibition came to 1.75%. Turning to `CCOC(=O)c1ccc(OCc2ccc(-c3ccccc3)cc2)cc1`, the inhibition is 0.75%. Consider `O=C(NCCCN1CCCCC1)c1ccc(Nc2nccc(Nc3ccc(Oc4ccccc4)cc3)n2)cc1`, for which the inhibition came out at 7.37%. Consider `COc1ccc(NC(=O)[C@H](Cc2ccccc2)Nc2cc(C)nc(NCCOc3ccccc3)n2)cc1`, for which the inhibition was 2.55%.

With `O=S(=O)(Nc1ccc(CCN2CCCCC2CCN2CCCC2)cc1)c1cccc2cccnc12` (stereo unspecified), the inhibition turned out to be 2.15%. Consider `Cc1ccc(-n2c(C)nc3c(Nc4ccc(-c5ccncc5)cc4)ncnc32)c(C)c1`, for which the inhibition is 81%. `CCc1sc(N2CCN(C)CC2)nc1C(=O)Nc1ccc(F)cc1C(F)(F)F`: the inhibition is -0.43%.

Take `COc1ccc(NC(=O)[C@H](CC(C)C)Nc2ccnc(Nc3ccccc3)n2)cc1`: the inhibition is -0.96%.

For orientation: inhibition means the drop in the measured response relative to a control, in per cent.

(Values after ChEMBL document CHEMBL3433997, “St. Jude Leishmania screening dataset” (2016).)
